Laboratory results published in PubChem BioAssay (NCATS).
Records with an inconclusive call do not appear. Where a call stands in place of a potency, no number is given. A number with no mark means an inactive call. Active and inactive are the calls of the source. Unless noted, calls follow the shape of the dose curve; as a rule, active = well fitted curve in the direction sought with a large enough effect; inconclusive = small, poorly fitted or top-dose-only effect, or another doubt; inactive = no such curve, though single readings can be large; an effect the other way counts as inactive or inconclusive.

Experiments:
[1] = Primary qHTS for small molecule stabilizers of the endoplasmic reticulum resident proteome: Secreted ER Calcium Modulated Protein (SERCaMP) assay (AID 1508630)
Method in brief: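 GLuc-SERCaMP-expressing SH-SY5Y cells, pretreated 16 h with compound, are challenged with thapsigargin to empty ER calcium stores; after 4 h, coelenterazine is added directly to the medium and luminescence is imaged.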

[2] = A High-Content qHTS Against Drug Library for the Identification of Small Molecules that Inhibit DYT1 Early Onset Primary Dystonia-Associated Cell Pathology (AID 1645839; calls by dose curve; also: series mostly up to about 46 µM)
Method in brief: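 In this high-content image screen, delE TorsinA mislocalization in inducible Flp-In 293 cells is scored as %pathology, with cell count serving as the counterscreen. Compound exposure lasts 48 h under tetracycline induction in reduced-serum medium.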

[3] = molecular target: Cytochrome P450 2D6 (Homo sapiens) (UniProt P10635); test: Cytochrome P450 family 2 subfamily D member 6 (CYP2D6) small molecule antagonists: luciferase biochemical (cell-free) qHTS assay (AID 1645840; active = well fitted curve in the direction sought with a large enough effect in the repeat runs; an effect the other way counts as inactive or inconclusive; also: nearly all actives have a fitted effect of over 55% in size; also: potency is read from the fitted curve at half-maximal effect)
Cytochrome P450 2D6 (Homo sapiens), sequence (P10635 whole entry, looked up): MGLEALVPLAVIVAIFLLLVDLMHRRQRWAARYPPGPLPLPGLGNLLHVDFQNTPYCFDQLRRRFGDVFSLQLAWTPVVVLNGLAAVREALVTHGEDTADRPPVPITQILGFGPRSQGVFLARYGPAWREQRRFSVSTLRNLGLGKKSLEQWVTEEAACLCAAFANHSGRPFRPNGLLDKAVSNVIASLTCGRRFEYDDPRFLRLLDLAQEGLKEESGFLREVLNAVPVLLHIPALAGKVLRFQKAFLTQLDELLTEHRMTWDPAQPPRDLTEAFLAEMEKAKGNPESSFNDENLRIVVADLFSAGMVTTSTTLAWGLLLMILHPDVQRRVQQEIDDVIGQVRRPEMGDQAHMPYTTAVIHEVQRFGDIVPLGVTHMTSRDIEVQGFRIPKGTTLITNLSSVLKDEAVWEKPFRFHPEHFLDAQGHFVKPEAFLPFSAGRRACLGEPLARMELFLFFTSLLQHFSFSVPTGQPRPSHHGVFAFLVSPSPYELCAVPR
Method in brief: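 P450-Glo luminescent screen: recombinant CYP2D6 enzyme–proluciferin substrate mix preincubated with compound 10 min at room temperature, then NADPH regeneration added for 1 h at room temperature. Detection reagent added for 20 min; luciferin light read as relative luminescence units.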

[4] = molecular target: Cytochrome P450 2C9 (Homo sapiens) (UniProt P11712); test: Cytochrome P450 family 2 subfamily C member 9 (CYP2C9) small molecule antagonists: luciferase biochemical (cell-free) qHTS assay (AID 1645842; active = well fitted curve in the direction sought with a large enough effect in the repeat runs; an effect the other way counts as inactive or inconclusive; also: nearly all actives have a fitted effect of over 55% in size; also: potency is read from the fitted curve at half-maximal effect)
Cytochrome P450 2C9 (Homo sapiens), sequence (P11712 whole entry, looked up): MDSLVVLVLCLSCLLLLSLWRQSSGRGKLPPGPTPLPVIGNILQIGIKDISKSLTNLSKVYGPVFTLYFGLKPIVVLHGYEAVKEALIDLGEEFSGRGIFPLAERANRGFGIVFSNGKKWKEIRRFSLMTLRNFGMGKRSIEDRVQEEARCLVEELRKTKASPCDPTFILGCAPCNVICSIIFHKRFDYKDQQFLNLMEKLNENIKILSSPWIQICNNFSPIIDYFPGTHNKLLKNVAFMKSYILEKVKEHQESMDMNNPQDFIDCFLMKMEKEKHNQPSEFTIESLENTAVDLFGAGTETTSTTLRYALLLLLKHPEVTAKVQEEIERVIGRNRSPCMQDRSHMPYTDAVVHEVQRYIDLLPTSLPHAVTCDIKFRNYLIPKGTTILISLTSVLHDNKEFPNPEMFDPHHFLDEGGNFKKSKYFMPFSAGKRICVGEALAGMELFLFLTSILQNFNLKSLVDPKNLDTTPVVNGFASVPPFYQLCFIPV
Method in brief: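 Luminescence, after 20 min with luciferin detection reagent, reflected CYP2C9 turnover during a 1 h NADPH-driven reaction at 37C. Enzyme-substrate mix contained 0.4% bovine serum albumin and was preincubated with compound 10 min at room temperature.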

[5] = Primary qHTS for inhibitors of nuclear receptor binding SET domain protein 2 (NSD2) in an isogenic RCH-ACV NSD2 p.E1099K mutant (9B) (AID 1645876); also: nearly all actives have a fitted effect of over 70% in size; also: potency is read from the fitted curve at half-maximal effect
Papain (Carica papaya) = Papain (Carica papaya) (UniProt P00784); test: Primary qHTS assay for inhibitors of the protease papain (AID 1645873);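 also: papain turnover of Z-FR-AMC read as the AMC fluorescence gain over 10 min; series mostly up to about 50 µM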
Papain (Carica papaya), sequence (P00784 whole entry, looked up): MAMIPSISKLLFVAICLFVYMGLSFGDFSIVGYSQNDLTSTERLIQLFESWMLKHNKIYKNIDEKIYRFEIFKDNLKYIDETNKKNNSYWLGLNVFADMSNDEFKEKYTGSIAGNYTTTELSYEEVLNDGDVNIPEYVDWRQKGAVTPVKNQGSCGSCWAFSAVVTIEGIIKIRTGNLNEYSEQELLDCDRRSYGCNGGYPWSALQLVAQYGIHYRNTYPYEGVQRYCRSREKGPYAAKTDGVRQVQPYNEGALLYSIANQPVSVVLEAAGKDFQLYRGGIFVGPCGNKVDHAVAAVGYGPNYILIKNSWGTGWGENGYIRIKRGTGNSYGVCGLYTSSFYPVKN

SMILES	Potency [1]	Potency [2]	Potency [3]	Potency [4]	Potency [5]	Potency (Papain (Carica papaya))
Oc1cccc(O)c1	inactive	inactive	inactive	inactive	inactive	–
COc1cc2[nH]c(=O)[nH]c(=O)c2cc1OC	inactive	inactive	inactive	inactive	inactive	–
O=C(CCCN1CCN(c2ccccn2)CC1)c1ccc(F)cc1	inactive	inactive	15.5 µM (active)	12.3 µM (active)	inactive	–
C[C@H]1O[C@H](O[C@H]2[C@H](O)[C@@H](O)[C@@H](O[C@H]3[C@H](O)[C@@H](O)[C@H](O)O[C@@H]3CO)O[C@@H]2CO)[C@H](O)[C@@H](O)[C@@H]1N[C@H]1C=C(CO)[C@@H](O)[C@H](O)[C@H]1O	inactive	inactive	inactive	inactive	inactive	–
COC(=O)[C@H]1[C@H]2C[C@@H]3c4[nH]c5cc(OC)ccc5c4CCN3C[C@H]2C[C@@H](OC(=O)COc2ccc(OC)cc2)[C@@H]1OC	inactive	inactive	9.77 µM (active)	inactive	inactive	–
CC(C)(C)C(=O)C(Oc1ccc(Cl)cc1)n1ccnc1 (configuration not stated)	inactive	inactive	–	2.75 µM (active)	–	–
O=C(Oc1ccccc1C(=O)O)c1ccccc1O	inactive	inactive	–	inactive	inactive	–
CCN(CC)C(C)CN1c2ccccc2Sc2ccccc21 (configuration not stated)	inactive	inactive	–	inactive	inactive	inactive
CCOC(CN1CCN(CC(C)C(=O)c2ccccc2)CC1)c1ccccc1 (configuration not stated)	inactive	inactive	0.0952 µM (active)	–	inactive	–
C[C@]12CC[C@@H]3c4ccc(O)cc4CC[C@H]3[C@@H]1CC[C@@H]2OC(=O)CCC1CCCC1	inactive	inactive	–	19 µM (active)	inactive	–
CN(C)CCOC(C)(c1ccccc1)c1ccccn1 (configuration not stated)	inactive	inactive	–	inactive	inactive	inactive
C[C@H]1O[C@@H](n2cc(F)c(=O)[nH]c2=O)[C@H](O)[C@@H]1O	inactive	inactive	–	inactive	20.9 µM (active)	–
c1ccc(CN(CC2=NCCN2)c2ccccc2)cc1	inactive	inactive	1.74 µM (active)	–	inactive	–
O=c1cc[nH]c(=S)[nH]1	inactive	inactive	–	inactive	–	–
Nc1cc(=O)[nH]c(N)n1	inactive	inactive	–	inactive	inactive	inactive
CN(C)CCN(Cc1ccccc1)c1ccccn1	inactive	inactive	–	inactive	–	–
C[C@]12C[C@H](O)[C@H]3[C@@H](CCC4=CC(=O)CC[C@@]43C)[C@@H]1CC[C@@H]2C(=O)CO	inactive	inactive	inactive	–	–	inactive
Cc1cccc(Nc2cc(Cl)nc(SCC(=O)O)n2)c1C	inactive	inactive	inactive	–	inactive	–
